PubChem BioAssay (Tox21)
Records with an inconclusive call do not appear. Calls of active or inactive are those of the source. The call rests on the fitted dose curve; in most records, active means well fitted inhibition curve with a large enough effect in the signal ratio in the repeat runs (not every such curve was filed as active); inconclusive means weak or mixed curves, or effect the other way; inactive means no such curve, though single readings can be large or run the other way; the % refers to the signal ratio.

molecular target: Glucocorticoid receptor (Homo sapiens) (UniProt P04150); assay: qHTS assay to identify small molecule antagonists of the glucocorticoid receptor (GR) signaling pathway (AID 720692); conditions: GR-bla HeLa, beta-lactamase FRET ratio, dexamethasone-stimulated, 18 h; series mostly up to 58.5 µM; activity change, negative = inhibition: at the top concentration
Description: U.S. Tox21 Program National Center for Advancing Translational Sciences [NCATS] NIH Chemical Genomics Center [NCGC] U.S. Environmental Protection Agency [EPA] National Institutes of Environmental Health Sciences [NIEHS] National Toxicology Program [NTP] U.S. Food and Drug Administration [FDA] Tox21 Assay Overview: The Glucocorticoid receptor (GR) is one of the members of the nuclear receptor family of ligand-dependent transcription factors. GR plays a critical role in carbohydrate, protein and lipid metabolisms and programmed cell death. CellSensor GR-bla HeLa cell line (Invitrogen) contains a beta-lactamase reporter gene under the control of the glucocorticoid response element stably integrated into HeLa cells, a cervical cancer cell line that expresses glucocorticoid receptor. The activation of the reporter gene under culture conditions can be detected by fluorescence intensity. This cell line has been used to screen the Tox21 10K compound library and to identify the compounds that inhibit the GR signaling.
Tox21 Assay Protocol Summary: The GR-bla HeLa cells were dispensed at 1500 cells/5 ul/well in 1536-well black wall/clear bottom plates using a Multidrop Combi (ThermoFisher Scientific, Waltham, MA) dispenser. After the assay plates were incubated at a 37 C/5% CO2 incubator for 4 hours, 23 nL of compounds dissolved in DMSO, positive controls or DMSO only was transferred to the assay plate by a pintool station (Kalypsys, San Diego, CA), followed by addition of 1 uL of dexamethasone (5 nM, final concentration in the well). The plates were incubated at 37 C for 18 hours. After 1 uL of LiveBLAzerTM B/G FRET substrate was added using a Flying Reagent Dispenser (Aurora Discovery, San Diego, CA), the plates were incubated at room temperature for 2 hours, and fluorescence intensity was measured by an Envision plate reader (PerkinElmer, Shelton, CT).
On the % scale 0 is the no-effect control and ±100 the full control effect; potency means the concentration at half of the fitted maximal effect.

Chain of Glucocorticoid receptor (Homo sapiens) (P04150 whole entry, looked up): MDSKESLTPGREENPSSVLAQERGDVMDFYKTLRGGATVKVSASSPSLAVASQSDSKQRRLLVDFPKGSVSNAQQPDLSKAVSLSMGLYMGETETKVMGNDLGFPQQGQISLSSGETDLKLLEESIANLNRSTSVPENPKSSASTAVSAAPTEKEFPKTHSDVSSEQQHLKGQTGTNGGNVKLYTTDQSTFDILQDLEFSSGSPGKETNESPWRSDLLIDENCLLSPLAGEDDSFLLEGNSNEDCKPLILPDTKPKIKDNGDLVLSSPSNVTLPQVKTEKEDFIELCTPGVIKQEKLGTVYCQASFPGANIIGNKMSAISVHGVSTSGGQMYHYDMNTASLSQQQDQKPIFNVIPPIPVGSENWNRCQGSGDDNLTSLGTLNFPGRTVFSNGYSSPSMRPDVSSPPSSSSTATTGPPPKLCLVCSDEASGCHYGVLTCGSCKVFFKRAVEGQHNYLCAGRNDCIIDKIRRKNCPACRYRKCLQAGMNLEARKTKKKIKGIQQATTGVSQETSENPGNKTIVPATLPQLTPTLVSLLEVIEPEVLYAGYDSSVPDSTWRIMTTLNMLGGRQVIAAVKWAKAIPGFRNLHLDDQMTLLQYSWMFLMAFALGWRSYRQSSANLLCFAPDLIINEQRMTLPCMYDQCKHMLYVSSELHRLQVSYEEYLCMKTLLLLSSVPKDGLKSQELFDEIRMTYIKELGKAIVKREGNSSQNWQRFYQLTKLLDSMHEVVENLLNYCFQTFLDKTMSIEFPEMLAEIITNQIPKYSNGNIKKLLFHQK

Row | SMILES | activity change, negative = inhibition | Potency
1 | O=S(=O)(O)CC(S)CS (stereo not given) | 4.52% (inactive) | –
2 | O=C(O)/C=C/C(O)c1ccc(Cl)cc1 (stereo not given) | 5.21% (inactive) | –
3 | N=C(N)n1cccn1 | 7.66% (inactive) | –
4 | COc1cc2c(c(OC)c1OC)-c1c(cc3c(c1OC)OCO3)C[C@@H](C)[C@](C)(O)C2 | – | inactive
5 | O=C(O)/C=C/C(=O)Nc1ccc(S(=O)(=O)Nc2nccs2)cc1 | -1.91% (inactive) | –
6 | C/C(=C(/CCO)SSCC1CCCO1)N(C=O)Cc1cnc(C)nc1N (stereo not given) | 16.4% (inactive) | –
7 | Nc1cc(Cl)c(NC2=NCCN2)c(Cl)c1 | 26.2% (inactive) | –
8 | COc1c(O)cc2c(c1O)[C@@H]1O[C@H](CO)[C@@H](O)[C@H](O)[C@H]1OC2=O | 4.58% [at 27 µM] (inactive) | –
9 | O=C(CCCCCCCCc1cccnc1)N1CCC(C=C(c2ccccc2)c2ccccc2)CC1 | – | 21.9 µM (active)
10 | O=C(O)COc1ccc(C(=O)c2cccs2)c(Cl)c1Cl | -9.35% (inactive) | –
11 | CN1CC[C@H](c2c(O)cc(O)c3c(=O)cc(-c4ccccc4Cl)oc23)[C@H](O)C1 | – | 0.674 µM (active)
12 | CNCCC=C1c2ccccc2CCc2ccccc21 | -23.2% (inactive) | –
13 | O=C(O)[C@H]1CN(C/C=C/P(=O)(O)O)CCN1 | 3.18% (inactive) | –
14 | C[S+](C)CCC(N)C(=O)O (stereo not given) | 5.32% (inactive) | –
15 | C=CCN1C(=O)C(CC(C)C)NC1=S (stereo not given) | – | inactive
16 | O=c1[nH]c(=O)n([C@H]2C[C@H](O)[C@@H](CO)O2)cc1/C=C/Br | 1.11% (inactive) | –
17 | CCCCCCCCCCCCCCCC(=O)OC[C@H](COP(=O)([O-])OCC[N+](C)(C)C)OC(=O)CCCCCCCCCCCCCCC | -2.35% (inactive) | –
18 | C[N+]1(CCCCC[N+]2(C)CCCC2)CCCC1 | 15.9% (inactive) | –
19 | NC(N)=NCc1cccc(I)c1 | – | inactive
20 | C[C@@H]1O[C@@H](OC[C@H]2O[C@@H](Oc3c(-c4ccc(OCCO)c(OCCO)c4)oc4cc(OCCO)cc(O)c4c3=O)[C@H](O)[C@@H](O)[C@@H]2O)[C@H](O)[C@H](O)[C@H]1O | -3.23% (inactive) | –

Row | SMILES | activity change, negative = inhibition | Potency
21 | COC1=C(OC)C(=O)C(C/C=C(\C)CC/C=C(\C)CC/C=C(\C)CC/C=C(\C)CC/C=C(\C)CC/C=C(\C)CC/C=C(\C)CC/C=C(\C)CC/C=C(\C)CCC=C(C)C)=C(C)C1=O | – | inactive
22 | CC(=O)NC[C@H]1CN(c2ccc(N3CCOCC3)c(F)c2)C(=O)O1 | 9.78% (inactive) | –
23 | Nc1nc(/C(=C/CC(=O)O)C(=O)N[C@@H]2C(=O)N3C(C(=O)O)=CCS[C@H]23)cs1 | 3.79% (inactive) | –
24 | Cc1c(N)nc([C@H](CC(N)=O)NC[C@H](N)C(N)=O)nc1C(=O)N[C@H](C(=O)N[C@H](C)[C@@H](O)[C@H](C)C(=O)N[C@H](C(=O)NCCc1nc(-c2nc(C(=O)NCCCCN=C(N)N)cs2)cs1)[C@@H](C)O)[C@@H](O[C@@H]1O[C@@H](CO)[C@@H](O)[C@H](O)[C@@H]1O[C@H]1O[C@H](CO)[C@@H](O)[C@H](OC(N)=O)[C@@H]1O)c1cnc[nH]1 | -24.8% (inactive) | –
25 | C=CC[N@@+]12CC[C@@]34c5ccccc5N5/C=C6/[C@H]7C[C@H]8[C@@]9(CC[N@@+]8(CC=C)C/C7=C/CO)c7ccccc7N(/C=C(/[C@@H](C[C@@H]31)/C(=C\CO)C2)[C@H]54)[C@@H]69 | 14.7% [at 27 µM] (inactive) | –
26 | C=C1[C@@H]2CC[C@@H](C2)C1(C)C | 1.89% (inactive) | –
27 | CO/N=C(\C(=O)N[C@@H]1C(=O)N2C(C(=O)O)=C(COC(C)=O)CS[C@H]12)c1csc(N)n1 (stereo in doubt) | -18.9% (inactive) | –
28 | CO[C@H]1C[C@H](O[C@H]2[C@H](C)[C@@H](O[C@@H]3O[C@H](C)C[C@H](N(C)C)[C@H]3O)[C@@H](C)C[C@]3(CO3)C(=O)[C@H](C)[C@@H](O)[C@@H](C)[C@@H](C)OC(=O)[C@@H]2C)O[C@@H](C)[C@@H]1O | -3.69% [at 27 µM] (inactive) | –
29 | CCCCCCOC(=O)c1cccnc1 | 4.92% (inactive) | –
30 | CC(=O)OCC1=C(C(=O)O)N2C(=O)[C@@H](NC(=O)Cc3ccccc3)[C@H]2SC1 | 3.6% (inactive) | –
31 | CCc1ncnc2cc(OC)c(OC)cc12 | -5.74% (inactive) | –
32 | NC[C@@H]1CC[C@@H](N)[C@@H](O[C@H]2[C@H](O)[C@@H](O[C@H]3O[C@H](CO)[C@@H](O)[C@H](N)[C@H]3O)[C@H](N)C[C@@H]2N)O1 | 18% (inactive) | –
33 | FC(F)(F)COCC(F)(F)F | 6.22% (inactive) | –
34 | CCC[C@@H]1C[C@@H](C(=O)N[C@@H]([C@H]2O[C@H](SC)[C@H](OP(=O)(O)O)[C@@H](O)[C@H]2O)[C@H](C)Cl)N(C)C1 | – | inactive
35 | CO/N=C(\C(=O)N[C@@H]1C(=O)N2C(C(=O)O)=C(CSc3cnns3)CS[C@H]12)c1csc(N)n1 | 16.3% (inactive) | –
36 | C=CC(N)CCC(=O)O (stereo not given) | -5.28% (inactive) | –
37 | CC(C)=CCC/C(C)=C/CC/C(C)=C/CC/C=C(\C)CC/C=C(\C)CCC=C(C)C | -1.24% (inactive) | –
38 | O=C[C@H](O)[C@@H](O)[C@@H](O)[C@H](O)CO | 11.7% (inactive) | –
39 | CC(C)c1ncc([N+](=O)[O-])n1C | 17.9% (inactive) | –
40 | C[C@@H]1O[C@@H]1P(=O)(O)O | 10.7% (inactive) | –
